This is an account of results in PubChem BioAssay.

Molecules are shown by their SMILES. Unmarked numbers belong to inactive results. For some of these results: Potency and affinity values are given separately. Calls of active or inactive are those of the source. Unless noted, how the calls were made is not given here.

The nature of assay [1]: antimalarial activity against Dd2 strain (AID 2302;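 active means growth inhibition above 50% at the single 2 µM test dose, taken to imply half-maximal potency below 2 µM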;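 further: 0% = DMSO untreated growth and 100% = chloroquine plus artemisinin killed control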). The settings on record: P. falciparum Dd2 in RBCs, LDH growth readout, 72 h; at 2 µM; active compounds read high.
A short description of assay [2]: HepG2 cytotoxicity, primary screen, cytotoxicity control for P. falciparum antimalarial project, cell-based, ATP luminescence (AID 2303;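 active means inhibition above 50%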;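 further: 0% = DMSO wells and 100% = digitonin-killed cells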). As to conditions: HepG2 viability, 24-48 h, at 10 µM, active compounds read high.
The target of assay [3] is L-lactate dehydrogenase (Plasmodium falciparum (isolate CDC / Honduras)) (UniProt Q27743). In words: PfLDH activity inhibition – cell lysate, 3D7 strain, counter-screen for P. falciparum growth inhibition project (AID 2304).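 Further: 0% = vehicle and 100% = reference inhibitor.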 The settings on record: P. falciparum 3D7 crude extract, LDH APAD/NBT absorbance; at 2 µM; active compounds read high. In general terms: The purpose of a counterscreen is to sort out artefacts and off-target activity.

The nature of assay [4]: inhibition of 3D7 malaria parasite growth – strain 3D7 (AID 2306).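 Further: 0% = DMSO wells and 100% = chloroquine plus artemisinin control wells.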 As to conditions: P. falciparum 3D7 erythrocytic growth, LDH absorbance, 72 h; at 2 µM; active compounds read high.
In assay [5] the target is Plasmodium falciparum protein kinase 6 (PK6, PF3D7_1337100) (UniProt Q8IDW1). Nature of the assay: PfPK6 kinase inhibitors, biochemical, TCAMS library (AID 1159586). The settings on record: recombinant PfPK6, Kinase-Glo ATP depletion luminescence. (Kinase-Glo measures the ATP left after a reaction by luminescence.)
Assay [6] concerns the target Protein kinase 7 (PK7), Plasmodium falciparum 3D7 (PF3D7_0213400) (UniProt Q7YTF7). In words: inhibition of Plasmodium PK7 catalytic activity – biochemical, TCAMS antimalarial set, Kinase-Glo luminescence (AID 1159587). The settings on record: recombinant PfPK7, Kinase-Glo ATP depletion luminescence.
In assay [7] the target is Calcium-dependent protein kinase 4 (Plasmodium falciparum (isolate 3D7)) (UniProt Q8IBS5). Nature of the assay: PfCDPK4 kinase inhibitors, biochemical, TCAMS library (AID 1159588; cut-off not given, nearly all actives have IC50 up to about 0.91 µM). As to conditions: recombinant PfCDPK4, Kinase-Glo ATP depletion luminescence.
Calcium-dependent protein kinase 4 (Plasmodium falciparum (isolate 3D7)), sequence (Q8IBS5 whole entry, looked up): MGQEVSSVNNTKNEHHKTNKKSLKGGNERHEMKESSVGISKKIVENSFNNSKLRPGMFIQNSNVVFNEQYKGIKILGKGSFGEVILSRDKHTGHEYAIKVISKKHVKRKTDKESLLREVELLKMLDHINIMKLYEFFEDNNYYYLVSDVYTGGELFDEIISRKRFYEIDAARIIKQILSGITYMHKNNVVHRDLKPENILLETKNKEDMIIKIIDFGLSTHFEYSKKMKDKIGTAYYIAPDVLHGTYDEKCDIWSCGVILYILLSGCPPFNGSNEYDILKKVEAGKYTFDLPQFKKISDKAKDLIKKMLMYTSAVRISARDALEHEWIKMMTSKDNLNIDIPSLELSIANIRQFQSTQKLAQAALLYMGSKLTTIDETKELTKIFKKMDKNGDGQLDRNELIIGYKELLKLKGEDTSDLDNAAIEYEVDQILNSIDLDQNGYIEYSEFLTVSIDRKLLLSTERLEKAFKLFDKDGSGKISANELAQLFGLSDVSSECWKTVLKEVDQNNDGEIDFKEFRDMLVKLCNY

L-lactate dehydrogenase (Plasmodium falciparum (isolate CDC / Honduras)), sequence (Q27743 whole entry, looked up): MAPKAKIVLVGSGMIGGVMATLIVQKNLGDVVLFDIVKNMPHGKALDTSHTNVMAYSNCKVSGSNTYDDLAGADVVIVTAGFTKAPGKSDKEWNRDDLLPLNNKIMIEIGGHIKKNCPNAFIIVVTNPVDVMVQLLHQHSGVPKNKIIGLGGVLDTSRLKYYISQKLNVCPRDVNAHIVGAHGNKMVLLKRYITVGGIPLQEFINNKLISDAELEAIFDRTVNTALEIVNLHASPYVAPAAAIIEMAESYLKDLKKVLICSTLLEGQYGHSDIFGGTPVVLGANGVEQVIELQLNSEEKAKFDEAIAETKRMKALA
Plasmodium falciparum protein kinase 6 (PK6, PF3D7_1337100), sequence (Q8IDW1 1-305): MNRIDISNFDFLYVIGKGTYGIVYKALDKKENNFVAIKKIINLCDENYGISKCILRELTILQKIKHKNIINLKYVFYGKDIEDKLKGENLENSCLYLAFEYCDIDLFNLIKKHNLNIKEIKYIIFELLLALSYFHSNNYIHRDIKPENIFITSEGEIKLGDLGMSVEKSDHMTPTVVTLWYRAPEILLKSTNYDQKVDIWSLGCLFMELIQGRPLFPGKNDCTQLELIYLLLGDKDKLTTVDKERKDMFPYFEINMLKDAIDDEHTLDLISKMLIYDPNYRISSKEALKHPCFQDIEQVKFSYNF
Protein kinase 7 (PK7), Plasmodium falciparum 3D7 (PF3D7_0213400), sequence (Q7YTF7 1-343): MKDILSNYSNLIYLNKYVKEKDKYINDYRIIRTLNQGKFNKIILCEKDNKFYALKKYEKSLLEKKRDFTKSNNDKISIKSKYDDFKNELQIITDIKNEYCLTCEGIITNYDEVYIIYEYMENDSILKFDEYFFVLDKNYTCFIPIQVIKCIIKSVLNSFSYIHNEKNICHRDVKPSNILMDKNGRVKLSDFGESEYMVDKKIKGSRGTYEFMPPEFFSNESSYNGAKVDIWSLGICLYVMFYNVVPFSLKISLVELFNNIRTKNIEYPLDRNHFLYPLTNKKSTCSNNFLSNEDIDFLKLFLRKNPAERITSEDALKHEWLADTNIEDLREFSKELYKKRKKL

As a reminder, the inhibition is the relative decrease from the control value, in per cent. On to `CS(=O)(=O)c1cccc(-c2cnc3[nH]cc(-c4cccc(CCN)c4)c3c2)c1`, for which the growth inhibition in assay [1] was 74% (active); in assay [4], 99% (active). Also, the inhibition in assay [2] is -12%; in assay [3], -5%. Further, the result in assay [5], in assay [6] and in assay [7] was inactive.
With `CCn1c(-c2nonc2N)nc2c(-c3ccccc3)ncc(OCCCNCCCN3CCOCC3)c21`, the results for the growth inhibition in assay [1] and in assay [4] were 91% (active) and 100% (active), respectively. Further, the inhibition in assay [2] is 28%; in assay [3] it was -7%. Besides, the outcome in assay [5] and in assay [6] was inactive.
Take `CC(C)(NCc1ncc[nH]1)c1nc(-c2ccc(Cl)c(O)c2)c(-c2ccncc2)[nH]1`: the growth inhibition in assay [1] was 97% (active); in assay [4] it was 95% (active). The inhibition is 42% in assay [2] and 3% in assay [3]. Further, the result in assay [5], in assay [6] and in assay [7] was inactive.
For `COc1cc(Nc2nccc(-c3c(-c4cccc(NC(=O)c5c(F)cccc5F)c4)nn4ccccc34)n2)cc(OC)c1OC`, the growth inhibition in assay [1] and in assay [4] was 98% (active) throughout. Besides, the inhibition was 74% (active) in assay [2] and 4% in assay [3]. Besides, the result in assay [5] and in assay [6] was inactive.
Take `O=C(NCCN1CCC(c2ccncc2)CC1)c1ccc(Nc2nccc(Nc3ccc(Oc4ccccc4)cc3)n2)cc1`: the growth inhibition is 90% (active) in assay [1] and 102% (active) in assay [4]. The inhibition in assay [2] was 17%; in assay [3], 1%. The outcome in assay [5], in assay [6] and in assay [7] was inactive.
With `COCCOc1ccc(Nc2nccc(-c3c(-c4cccc(NC(=O)c5c(F)cccc5F)c4)nn4ccccc34)n2)cc1Cl`, the growth inhibition in assay [1] is 97% (active); in assay [4] it was 99% (active). The inhibition in assay [2] is 53% (active); in assay [3] it was 4%. The result in assay [5] and in assay [6] was inactive.
`NC[C@H](CC1CCCCC1)NC(=O)c1ccc(-c2ccnc3[nH]ccc23)s1`: the growth inhibition in assay [1] is 4%; in assay [4], 98% (active). The inhibition is 39% in assay [2] and 5% in assay [3]. The outcome in assay [5] and in assay [6] was inactive.
As for `CCn1c(-c2nonc2N)nc2c(-c3cccc(NC(=O)Nc4ccc(Cl)cc4)c3)ncc(OCCCN)c21`, the growth inhibition in assay [1] is 72% (active); in assay [4] it was 96% (active). Further, the inhibition in assay [2] was 26%; in assay [3] it was -1%. For the same compound, the outcome in assay [5], in assay [6] and in assay [7] was inactive.
As to `CN(C)CCN(C)Cc1ccc(-c2ccc3c(Nc4ccc(Cl)cc4F)ccnc3c2)o1`, the growth inhibition in assay [1] was 76% (active); in assay [4], 100% (active). Further, the values for the inhibition in assay [2] and in assay [3] were 20% and 1%, respectively. In addition, the outcome in assay [5], in assay [6] and in assay [7] was inactive.
In the case of `CN(C)CCNCc1ccc(-c2ccc3c(Nc4ccc(Cl)cc4F)ccnc3c2)o1`, the results for the growth inhibition in assay [1] and in assay [4] were 100% (active) and 99% (active), respectively. The inhibition in assay [2] is 14%; in assay [3] it was -4%. The result in assay [5], in assay [6] and in assay [7] was inactive.
With `CC(C)(CNCc1ccccc1)c1nc(-c2ccc(Cl)c(O)c2)c(-c2ccncc2)[nH]1`, the growth inhibition is 99% (active) in assay [1] and 101% (active) in assay [4]. Also, the inhibition is 77% (active) in assay [2] and -2% in assay [3]. In addition, the outcome in assay [5], in assay [6] and in assay [7] was inactive.
Turning to `O=C(Nc1cccc(-c2nn3ncccc3c2-c2ccnc(Nc3ccccc3)n2)c1)c1c(F)cccc1F`, the growth inhibition in assay [1] is 96% (active); in assay [4] it was 98% (active). Also, the inhibition is 51% (active) in assay [2] and 0% in assay [3]. The result in assay [5] and in assay [6] was inactive.
Turning to `CCn1c(-c2nonc2N)nc2c(-c3cccc(NC(=O)Nc4cccc(C(F)(F)F)c4)c3)ncc(OCCCN)c21`, the growth inhibition in assay [1] was 70% (active); in assay [4], 95% (active). The inhibition is 21% in assay [2] and 2% in assay [3]. In addition, the outcome in assay [5] and in assay [6] was inactive.
`O=c1[nH]ccc2nc(N[C@@H]3CCCNC3)nc(Nc3ccc(S(=O)(=O)N4CCOCC4)cc3)c12`: the growth inhibition in assay [1] was 99% (active); in assay [4] it was 96% (active). Moreover, the inhibition in assay [2] is 13%; in assay [3], 0%. For the same compound, the outcome in assay [6] and in assay [7] was inactive.
With `CCn1c(-c2nonc2N)nc2c(-c3cccc(Cl)c3)ncc(OCCCNCc3cnc(C)nc3N)c21`, the growth inhibition was 48% in assay [1] and 93% (active) in assay [4]. Besides, the inhibition in assay [2] was 21%; in assay [3] it was 3%. Besides, the outcome in assay [5] and in assay [6] was inactive.
For the compound `NS(=O)(=O)c1cccc(Nc2nccc(-c3c(-c4cccc(NC(=O)c5c(F)cccc5F)c4)nn4ccccc34)n2)c1`, the growth inhibition was 97% (active) in assay [1] and 98% (active) in assay [4]. Moreover, the inhibition in assay [2] is 81% (active); in assay [3] it was 2%. In addition, the outcome in assay [5] and in assay [6] was inactive.
`NS(=O)(=O)c1ccc(Nc2nccc(-c3c(-c4cccc(NC(=O)c5c(F)cccc5F)c4)nn4ccccc34)n2)cc1`: the growth inhibition in assay [1] is 89% (active); in assay [4], 93% (active). For the same compound, the inhibition in assay [2] is 83% (active); in assay [3], -7%. Further, the outcome in assay [6] and in assay [7] was inactive.
`NS(=O)(=O)CCc1cccc(Nc2nccc(-c3c(-c4cccc(NC(=O)c5c(F)cccc5F)c4)nn4ccccc34)n2)c1`: the growth inhibition in assay [1] was 97% (active); in assay [4] it was 98% (active). Further, the inhibition is 84% (active) in assay [2] and 3% in assay [3]. Further, the result in assay [5] and in assay [6] was inactive.
Consider `CNC(=O)c1ccccc1Nc1nc(Nc2ccc(N3CCN(C)CC3)nc2)ncc1C`, for which the growth inhibition in assay [1] is 50% (active); in assay [4], 92% (active). For the same compound, the inhibition in assay [2] was 75% (active); in assay [3], 4%. For the same compound, the result in assay [6] and in assay [7] was inactive.
In the case of `CN1CCN(c2ccc(Nc3nccc(-c4cnn5ncccc45)n3)cc2Cl)CC1`, the growth inhibition in assay [1] is 92% (active); in assay [4] it was 95% (active). Besides, the results for the inhibition in assay [2] and in assay [3] were 65% (active) and 0%, respectively. The result in assay [6] and in assay [7] was inactive.
Consider `NCCNC(=O)c1ccc(-c2cnc3[nH]cc(-c4ccc(C(N)=O)cc4)c3c2)cc1`, for which the growth inhibition is 98% (active) in assay [1] and 99% (active) in assay [4]. For the same compound, the inhibition in assay [2] is 2%; in assay [3], -2%. Besides, the result in assay [6] and in assay [7] was inactive.
As for `O=c1[nH]ccc2nc(N[C@@H]3CCNC3)nc(Nc3cc(Cl)cc(Cl)c3)c12`, the growth inhibition was 99% (active) in assay [1] and 101% (active) in assay [4]. Further, the inhibition in assay [2] is 99% (active); in assay [3], -2%. Also, the outcome in assay [5] and in assay [6] was inactive.
